The values that follow come from PubChem BioAssay (Tox21).

SMILES strings stand for the structures. A number with no mark means an inactive call. Calls of active or inactive are those of the source. Unless noted, calls come from the whole dose curve; as a rule, active = well fitted curve in the direction sought with a large enough effect in the repeat runs; inconclusive = weak or mixed curves; inactive = no such curve, though single readings can be large; an effect the other way counts as inactive or inconclusive.

Assay [1] can be described thus: qHTS assay for small molecules that induce genotoxicity in human embryonic kidney cells expressing luciferase-tagged ATAD5 (AID 651632). Note: nearly all actives have a fitted effect of over 15% in size. In a few lines: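 Genotoxicity read-out via ATAD5-luciferase: HEK293T cells, 16 hr compound incubation at 37C, Amplite detection.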
Background: Quantitative high-throughput screening tests each substance at several concentrations.

A short description of assay [2]: qHTS assay for small molecule agonists of the p53 signaling pathway - cell viability (AID 651633; calls by dose curve;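 note: p53RE-bla HCT reporter cells with a stable beta-lactamase p53 reporter; series mostly up to about 83 µM; nearly all actives have a fitted effect of over 30% in size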). The method in brief:
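p53RE-bla cells, seeded at 4,000 per well and rested 5 h at 37 C/5% CO2, received compounds in DMSO for 16 h at 37 C. CellTiter-Glo was then added, and luminescence was read after 30 min at room temperature to gauge cytotoxicity.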

Assay [3] in a line: qHTS assay for small molecules that induce genotoxicity in human embryonic kidney cells expressing luciferase-tagged ATAD5 - cell viability (AID 651634; calls by dose curve; note: nearly all actives have a fitted effect of over 25% in size). In a few lines:
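Live-cell protease activity (CellTiter-Fluor, fluorescence) indicates viability. HEK293T cells with luciferase-tagged ATAD5; 15.5 hr compound treatment at 37C.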

The nature of assay [4]: qHTS assay for small molecule disruptors of the mitochondrial membrane potential - cell viability (AID 720634; calls by dose curve;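 note: human HepG2 liver cancer cells; series mostly up to about 83 µM; nearly all actives have a fitted effect of over 20% in size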). The method in brief: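 Human hepatoma HepG2 cells were treated for 1 hr with test chemicals, then given m-MPI dye and CellTiter-Glo. Cell viability reflects luminescence proportional to cellular ATP.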
A short description of assay [5]: qHTS assay for small molecule disruptors of the mitochondrial membrane potential (AID 720635). Note: potency is the fitted concentration of half-maximal effect. In a few lines:
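HepG2 cells (2,000/well) attached overnight at 37C, then took compound for 1 hr at 37C, 5% CO2. Mito-MPS dye was added for 30 min; fluorescence was read at 490/535 nm (monomers) and 540/590 nm (aggregates).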

A short description of assay [6]: qHTS assay to test for compound auto fluorescence at 590 nm (red) in HepG2 cells (AID 720674). In a few lines: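 Intrinsic compound fluorescence in the red window (Ex/Em 540/590 nm) is measured in attached HepG2 cells exposed for 1 hr, DMSO vehicle as baseline, benchmarked to Rose Bengal sodium.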
Assay [7] is described as follows: qHTS assay to test for compound auto fluorescence at 535 nm (green) in HepG2 cells (AID 720675).
A short description of assay [8]: qHTS assay to test for compound auto fluorescence at 460 nm (blue) in HEK293 cells (AID 720678). The method in brief: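 Cells were seeded and left to adhere for 4-5 hr at 37C. Compounds were then pin-transferred. After an overnight incubation at 37C under 5% CO2, intrinsic fluorescence at 405/460 nm was measured and referenced to triamterene.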
The nature of assay [9]: qHTS assay to test for compound auto fluorescence at 590 nm (red) in HEK293 cells (AID 720679). The method in brief:
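Each well held 2,000 HEK293 cells in medium containing 10% dialyzed FBS. Following 4-5 hr attachment at 37C, 23 nL test compound or DMSO was added; plates sat overnight, and red fluorescence (540/590nm) was recorded.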

The nature of assay [10]: qHTS assay to test for compound auto fluorescence at 535 nm (green) in HEK293 cells (AID 720680).
A short description of assay [11]: qHTS assay to test for compound auto fluorescence at 460 nm (blue) in HEK293 cell free culture (AID 720681). In a few lines: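 Test compounds were pinned into cell-free culture medium (DMEM with 10% FBS) and fluorescence was read directly at Ex/Em 405/460 nm. Signals were expressed as fluorescence equivalents of triamterene, with DMSO vehicle as control.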
Assay [12] is described as follows: qHTS assay to test for compound auto fluorescence at 535 nm (green) in HEK293 cell free culture (AID 720682). The method in brief:
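Measurement is a direct plate read of green fluorescence (485 nm in, 535 nm out) after compound addition to serum-supplemented DMEM lacking cells, with fluorescein used to express intensities.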

Assay [13] can be described thus: qHTS assay to test for compound auto fluorescence at 590 nm (red) in HEK293 cell free culture (AID 720683). In a few lines:
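Tox21 10K library compounds were pinned into cell-free DMEM with 10% FBS and fluorescence was read at excitation 540 nm. Activity is expressed as Rose Bengal sodium equivalency.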

Assay [14] in a line: qHTS assay to test for compound auto fluorescence at 460 nm (blue) in HepG2 cell free culture (AID 720685). The method in brief:
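Compound (23 nL) or DMSO pinned into cell-free MEM with 10% FBS; blue fluorescence read at 405/460 nm excitation/emission, expressed as auto-fluorescence equivalency to triamterene.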

Assay [15] in a line: qHTS assay to test for compound auto fluorescence at 535 nm (green) in HepG2 cell free culture (AID 720686).
A short description of assay [16]: qHTS assay to test for compound auto fluorescence at 460 nm (blue) in HepG2 cells (AID 720687). In a few lines:
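Cells (2,000/well in MEM with 10% FBS) attached overnight at 37 C, then were exposed to compound or DMSO for 1 hr at 37 C, 5% CO2. Fluorescence read at Ex/Em 405/460 nm, expressed as triamterene-equivalent signal.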

In assay [17] the target is Glucocorticoid receptor (Homo sapiens) (UniProt P04150). The assay is described as follows: qHTS assay to identify small molecule antagonists of the glucocorticoid receptor (GR) signaling pathway (AID 720692; active = well fitted inhibition curve with a large enough effect in the signal ratio in the repeat runs, not every such curve was filed as active; inconclusive = weak or mixed curves, or effect the other way; inactive = no such curve, though single readings can be large or run the other way; the % refers to the signal ratio). In a few lines:
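Fluorescence from cleaved LiveBLAzer B/G FRET substrate reports GRE-driven beta-lactamase in HeLa cells; compounds are tested against 5 nM dexamethasone (final) over 18 h at 37 C, substrate incubation 2 h at room temperature.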

The nature of assay [18]: qHTS assay to test for compound auto fluorescence at 590 nm (red) in HepG2 cell free culture (AID 720684). The method in brief: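 Red fluorescence (540 nm excitation, 590 nm emission) was measured after compound transfer into cell-free MEM supplemented with 10% FBS. Values are equivalencies against Rose Bengal sodium.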
The target in assay [19] is Glucocorticoid receptor (Homo sapiens) (UniProt P04150). The assay is described as follows: qHTS assay to identify small molecule agonists of the glucocorticoid receptor (GR) signaling pathway (AID 720691; active = well fitted activation curve with a large enough effect in the signal ratio in the repeat runs, not every such curve was filed as active; inconclusive = weak or mixed curves, or effect the other way; inactive = no such curve, though single readings can be large or run the other way; the % refers to the signal ratio; note: potency is the fitted concentration of half-maximal effect). The method in brief: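 Beta-lactamase reporter activity, read as fluorescence intensity, was measured in GR-bla HeLa cells exposed to compounds for 18 h at 37 C and then loaded with LiveBLAzer B/G FRET substrate for 2 h at room temperature.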
% is set by controls: 0 for no effect and ±100 for the full control effect.

Sequence of Glucocorticoid receptor (Homo sapiens) (P04150 whole entry, looked up): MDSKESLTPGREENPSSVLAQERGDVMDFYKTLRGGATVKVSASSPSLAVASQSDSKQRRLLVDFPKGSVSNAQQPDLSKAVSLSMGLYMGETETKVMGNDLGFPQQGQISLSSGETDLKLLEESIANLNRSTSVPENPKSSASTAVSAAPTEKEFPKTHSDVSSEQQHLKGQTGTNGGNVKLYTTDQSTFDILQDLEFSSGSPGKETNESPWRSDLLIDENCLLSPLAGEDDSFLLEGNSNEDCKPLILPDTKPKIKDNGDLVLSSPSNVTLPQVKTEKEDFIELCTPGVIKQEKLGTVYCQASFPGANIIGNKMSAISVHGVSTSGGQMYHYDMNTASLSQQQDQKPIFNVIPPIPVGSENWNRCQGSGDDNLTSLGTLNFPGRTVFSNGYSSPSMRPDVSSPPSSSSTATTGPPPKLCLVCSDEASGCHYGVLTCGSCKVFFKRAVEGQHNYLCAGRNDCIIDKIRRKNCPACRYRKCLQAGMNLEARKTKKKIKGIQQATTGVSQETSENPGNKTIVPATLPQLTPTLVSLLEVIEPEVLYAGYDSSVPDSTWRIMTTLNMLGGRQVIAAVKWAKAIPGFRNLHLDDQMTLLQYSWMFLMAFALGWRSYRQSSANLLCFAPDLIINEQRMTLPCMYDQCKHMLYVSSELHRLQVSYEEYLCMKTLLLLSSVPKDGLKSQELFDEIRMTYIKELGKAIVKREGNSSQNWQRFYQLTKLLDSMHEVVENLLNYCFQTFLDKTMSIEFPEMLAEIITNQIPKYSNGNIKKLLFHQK

For the compound `CSc1ccc(C=O)cc1`, the Potency result in assay [1], in assay [2], in assay [3], in assay [4], in assay [5] and in assay [8] was “inactive” throughout. Besides, the Potency result in assay [11], in [14], in [16] and in assay [17] was “inactive” each time. Also, the call in [6], in [7], in [9], in [10], in assay [12] and in assay [13] was inactive. Moreover, the result in assay [15] was inactive.
For `Nc1ccn(C2CO[C@H](CO)O2)c(=O)n1` (stereo not given in full), the Potency result in [1], in assay [2], in assay [3], in assay [4], in [8] and in assay [11] was “inactive” each time. Besides, the Potency result in assay [14] and in [16] was “inactive” in each case. For the same compound, the call in [6], in assay [7], in [9], in [10], in assay [12] and in [13] was inactive. The call in [18] and in assay [15] was inactive.
With `CC(C)(C)N(CCO)CCO`, the Potency entry in assay [1], in assay [2], in [3], in assay [4], in assay [5] and in [8] was “inactive” each time. The Potency entry in assay [11], in assay [14], in assay [16], in [19] and in [17] was “inactive” throughout. Also, the outcome in assay [6], in assay [7], in assay [9], in assay [10], in assay [12] and in [13] was inactive. For the same compound, the call in [18] and in [15] was inactive.
With `COc1ccc(COC=O)cc1`, the Potency entry in assay [1], in [2], in [3], in assay [4], in [5] and in [11] was “inactive” throughout. Moreover, the Potency entry in assay [14], in [16], in assay [19] and in [17] was “inactive” throughout. Moreover, the result in [6], in [7], in assay [9], in [10], in [12] and in assay [13] was inactive. The compound was classed as inactive in assay [18] and in [15].
With `CCCCCCOC(=O)CC(CC(=O)OCCCCCC)(OC(=O)CCC)C(=O)OCCCCCC`, the Potency entry in [1], in assay [2], in [3], in assay [4], in [8] and in assay [11] was “inactive” each time. The Potency result in assay [14], in assay [16], in assay [19] and in assay [17] was “inactive” each time. For the same compound, the compound was called inactive in [7], in [9], in [10], in assay [13], in assay [18] and in [15].
Turning to `CNc1ncnc2nc[nH]c12`, the Potency entry in assay [2], in assay [3], in assay [4], in [11], in assay [14] and in [16] was “inactive” throughout. In addition, the Potency in assay [5] is 2.48 µM (active). The compound was called inactive in assay [6], in [7], in assay [9], in assay [10], in assay [12] and in [13]. In addition, the compound was called inactive in [18] and in [15].
Consider `CC/C=C\C#N`, for which the Potency result in assay [1], in assay [2], in assay [3], in assay [4], in assay [11] and in assay [14] was “inactive” in each case. For the same compound, the Potency entry in [16] and in assay [17] was “inactive” each time. Also, the call in [6], in assay [7], in assay [9], in assay [10], in [12] and in assay [13] was inactive. Moreover, in [15], the call was inactive.
With `CCCC(=O)O[C@]1(C(=O)CCl)[C@@H](C)C[C@H]2[C@@H]3CCC4=CC(=O)C=C[C@]4(C)[C@@]3(F)C(=O)C[C@@]21C`, the Potency entry in assay [1], in assay [3], in assay [4], in [8], in [11] and in assay [14] was “inactive” throughout. Besides, in [16], the Potency result was “inactive”. Moreover, the Potency in assay [5] is 23.7 µM (active); in [19], 0.0239 µM [inconclusive] (active). Besides, the outcome in assay [7], in [9], in assay [10], in assay [12], in [13] and in assay [18] was inactive. Also, the compound was called inactive in assay [15].
Consider `C=C(C)C(=O)OCCCCCCCCCCCCCCCCCC`, for which the Potency entry in assay [1], in assay [2], in assay [3] and in [17] was “inactive” throughout. In addition, the fluorescence, relative to Rose Bengal in assay [6] is -0.0569% [at 18.6 µM]. The values for the fluorescence, % of fluorescein control in assay [7] and in assay [15] were -0.0046% [at 18.6 µM] and -0.0135% [at 18.6 µM], respectively. Also, the fluorescence, % of fluorescent control in [9] is 0.299% [at 18.6 µM]; in [11] it was -0.0848% [at 18.6 µM]; in assay [13], -0.0264% [at 18.6 µM]; in [14] it was -0.0261% [at 18.6 µM]; in assay [16], 0.214% [at 18.6 µM]. For the same compound, in assay [10], the fluorescence, % of fluorescein is 0.0795% [at 18.6 µM]. Besides, the activity change in [12] was -0.0033% [at 18.6 µM]. For the same compound, in [18], the fluorescence, % of Rose Bengal is -0.0496% [at 18.6 µM].
`CC(C)(C)CC(C)(C)N`: the Potency result in [1], in [3], in assay [4], in [5], in assay [8] and in [11] was “inactive” throughout. Besides, the Potency result in assay [14], in [16], in [19] and in assay [17] was “inactive” throughout. Also, the call in assay [6], in [7], in [9], in assay [10], in assay [12] and in assay [13] was inactive. Besides, the call in assay [18] and in [15] was inactive.
